Experimental findings from PubChem BioAssay AID1508608 (The Scripps Research Institute Molecular Screening Center, 2020) are described below.

The structures appear in SMILES notation. The whole screen tested about 2,300 compounds, of which about 20 (0.9%) were called active. What follows is part of a selection rich in actives, with near analogues and random picks from the rest. Unmarked numbers belong to inactive results.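 Rule for the calls: active = mean activation across replicates above 26.72%, the hit cutoff set for this confirmation screen; inactive = the rest.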

G-protein coupled receptor 151 (Homo sapiens), sequence (Q8TDV0 whole entry, looked up): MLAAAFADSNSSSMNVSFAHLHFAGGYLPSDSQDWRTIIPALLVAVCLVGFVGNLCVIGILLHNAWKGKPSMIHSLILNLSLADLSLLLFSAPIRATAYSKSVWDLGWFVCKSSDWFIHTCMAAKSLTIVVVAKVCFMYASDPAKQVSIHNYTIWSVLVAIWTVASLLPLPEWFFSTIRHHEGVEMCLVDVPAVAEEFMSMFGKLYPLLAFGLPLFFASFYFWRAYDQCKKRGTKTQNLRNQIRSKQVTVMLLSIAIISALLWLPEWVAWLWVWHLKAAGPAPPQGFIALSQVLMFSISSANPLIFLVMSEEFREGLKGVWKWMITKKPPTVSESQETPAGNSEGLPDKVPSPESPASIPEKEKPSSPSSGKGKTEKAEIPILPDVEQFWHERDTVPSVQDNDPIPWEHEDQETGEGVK

The assay addresses G-protein coupled receptor 151 (Homo sapiens) (UniProt Q8TDV0). Kind of assay: GPR151 activators, triplicate retest, confirmation, cell-based, PathHunter beta-arrestin, luminescence, set 2 (AID 1508608).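 Note: 0% = plate median of compound wells and 100% = EA reagent high control.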 The following applies: GPR151 PathHunter beta-arrestin cells, 90 min, at 11.2 µM, stronger effect = higher value, 100% = signal from added EA reagent.
`CC(=O)N1CCc2cc(Br)cc(S(=O)(=O)Nc3ccc(C)cc3C)c21`: the activation was -9.66%.
In the case of `O=C(CCC(=O)Nc1cc(C(F)(F)F)ccc1Cl)N/N=C\c1ccccc1O` it was -2.79%.
For `CC1=C(C(=O)OCc2ccco2)C(c2ccc(F)cc2)NC(=O)N1` (centres undefined), the activation is 3.69%.
Consider `O=C(NCC1CCC2(CCN(C(=O)Cc3cccc(F)c3)CC2)O1)c1ccccc1F` (centres undefined), for which the activation was 0.36%.
In the case of `CC(C)CCN1C(=O)C(C)(C)COc2cc(NC(=O)c3ccc4c(c3)OCO4)ccc21` it was -3.7%.
On to `N#Cc1c(-c2ccccc2)cc(-c2cccs2)nc1SC1CCCCC1O` (centres undefined), for which the activation is 4.8%.
For `Cc1cc2c(cc1S(=O)(=O)N1CCN(C3CCCCC3)CC1)OCC(=O)N2`, the activation is -3.55%.
Regarding `CCCCc1ccc(C2=N/C(=C\c3ccc(F)cc3)C(=O)N2c2ccc(Cl)cc2C)cc1`, the activation was -6.96%.
In the case of `CCc1ccccc1NC(=S)N(CCc1ccc(OC)c(OC)c1)Cc1cccnc1` it was 12%; in that of `C=C(CC(NP(=O)(OCC)OCC)(C(=O)OC)C(F)(F)F)c1ccccc1` (centres undefined), 1.36%.
The figure for `CNS(=O)(=O)c1cc(-c2nnc(NCc3nc4ccccc4[nH]3)c3ccccc23)ccc1C` is 0.28%; for `O=C(Nc1ncc(C(O)(C(F)(F)F)C(F)(F)F)s1)c1ccccc1Cl` it is -4.3%.
Turning to `CC1=NN(c2ccccc2)C(=O)/C1=C\c1ccc([N+](=O)[O-])cc1`, the activation was -3.53%.
As for `CCC(=O)N1CCc2cc(S(=O)(=O)Nc3cccc(C)c3)ccc21`, the activation is -1.7%.
In the case of `CCOC(=O)CCN(Cc1ccccc1F)S(=O)(=O)c1ccc([N+](=O)[O-])cc1` it was -3.3%; in that of `COc1ccc(CCN2C(=O)c3ccc(Oc4ccc(Nc5ncnc6ccccc56)cc4)cc3C2=O)cc1OC`, 40.5% (active).
In the case of `Cc1cc(Nc2ccc3c(c2)OCO3)nc(Nc2ccc(N3CCOCC3)cc2)n1` it was 12.3%.
In the case of `CCC(C)NC(=O)CSc1nnc(-c2ccc(C)cc2)c(-c2ccc(C)cc2)n1` (centres undefined) it was 6.79%; in that of `COc1ccc(OC)c(S(=O)(=O)NCCc2csc(-c3cccnc3)n2)c1`, -1.44%.
As for `O=C(NCCc1ccccc1)c1cc(S(=O)(=O)N2CCOCC2)ccc1F`, the activation is -1.01%.
With `COc1ccccc1C(=O)NC(C)C(c1cccs1)N1CCOCC1` (centres undefined), the activation is -5.85%.
As to `COc1ccc(-c2cc3ccc(OC(C)C(=O)O)cc3oc2=O)cc1` (centres undefined), the activation is -10.8%.
In the case of `COc1cc(NC(=O)c2nn3c(C(F)(F)F)cc(-c4ccco4)nc3c2Cl)c(OC)cc1Cl` it was -0.24%; in that of `Nc1nc(NC(=O)c2ccccc2)nn1-c1ccccc1`, -4.73%.
